According to PubChem BioAssay AID1903 (Southern Research Specialized Biocontainment Screening …, 2009):
The whole screen tested about 310,000 compounds, of which about 1,200 (0.39%) were called active. The rule behind the calls is not given here. These entries were drawn from the full list. Potency and affinity values are given separately.

biological target: Large T antigen (Simian virus 40) (UniProt P03070); assay: SV40 large T antigen inhibitors, biochemical (AID 1903); conditions: SV40 large T antigen ATPase/helicase inhibition assay; at 20 µM; stronger effect = higher value
Sequence (P03070 whole entry, looked up): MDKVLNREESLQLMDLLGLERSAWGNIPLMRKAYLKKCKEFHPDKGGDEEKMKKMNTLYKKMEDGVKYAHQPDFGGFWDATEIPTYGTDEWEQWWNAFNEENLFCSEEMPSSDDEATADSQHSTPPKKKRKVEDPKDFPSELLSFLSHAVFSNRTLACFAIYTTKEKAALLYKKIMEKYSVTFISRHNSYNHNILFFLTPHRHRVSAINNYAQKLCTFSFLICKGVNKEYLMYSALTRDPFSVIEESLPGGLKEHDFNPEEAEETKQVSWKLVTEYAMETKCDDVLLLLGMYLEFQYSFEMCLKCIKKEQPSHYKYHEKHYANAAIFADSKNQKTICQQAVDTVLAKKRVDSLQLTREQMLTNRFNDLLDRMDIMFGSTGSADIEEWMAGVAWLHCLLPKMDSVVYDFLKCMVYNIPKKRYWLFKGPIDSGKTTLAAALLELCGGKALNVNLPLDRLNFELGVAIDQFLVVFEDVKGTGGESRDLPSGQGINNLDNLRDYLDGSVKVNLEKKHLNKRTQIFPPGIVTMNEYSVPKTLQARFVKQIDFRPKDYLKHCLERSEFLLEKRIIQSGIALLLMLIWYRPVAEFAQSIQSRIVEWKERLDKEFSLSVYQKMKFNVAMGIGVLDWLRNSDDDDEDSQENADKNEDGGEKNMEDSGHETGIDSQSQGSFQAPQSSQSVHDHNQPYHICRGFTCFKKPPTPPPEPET

inhibition, inactive:
O=C(O)c1nn2c(c1Br)NC(c1ccccc1)CC2C(F)(F)F (configuration not stated) 3.96%, COc1ccc(C(=O)NNC(=O)C2CCCN(C3CC(=O)N(c4ccccc4)C3=O)C2)cc1 (configuration not stated) 9.48%, C/C(=N/NC(=O)NC12CC3CC(CC(C3)C1)C2)c1ccccc1 6.61%, Cn1c(=O)c2c(ncn2CC(O)CNc2ccc(F)cc2)n(C)c1=O (configuration not stated) 5.3%, Cc1ccc(NCC(O)Cn2cnc3c2c(=O)n(C)c(=O)n3C)cc1 (configuration not stated) 16.6%, CCOC(=O)C1CCN(C(=S)Nc2ccccc2)CC1 11.3%, CCOC(=O)C1=C(C)NC(c2cccs2)C(=O)N1 (configuration not stated) 6.75%, Cc1c(C(=O)OCC(C)C)[nH]c2c1C(=O)CC(c1cccs1)C2 (configuration not stated) 22.8%, COc1ccccc1N/N=C/c1ccc2c(c1)OCO2 5.16%, CCN(CC)C(=O)Nc1ccccc1C 3.88%, COc1ccc(-c2cn[nH]c2-c2ccc(O)cc2O)cc1 25.6%, COc1ccccc1-c1cn[nH]c1-c1ccc(O)cc1O 36.1%, CC/C(=N/O)C(=O)c1ccc(Br)cc1 8.42%, Cc1ccccc1NC(=O)COC(=O)/C=C/c1cccc(C(F)(F)F)c1 3.86%, O=[N+]([O-])c1cc(S(=O)(=O)NC2=NCCCCC2)ccc1Cl 6.57%, O=Nc1ccc(NOC(=O)c2ccccc2)cc1 19.7%, O=C(N=Nc1ccc(NOC(=O)c2ccccc2Br)cc1)c1ccccc1O 11.6%, O=C(O)C1CCN(C(=O)c2cccc3ccccc23)CC1 4.64%, CCc1ccccc1N1CC(C(=O)O)CC1=O (configuration not stated) -0.59%, Cc1cc(N2CCOCC2)nc2ccc(NC(=S)NC(C)C)cc12 4.55%, COc1ccc(NC(=O)/C=C/c2cc(OC)c(OC)c(OC)c2)cn1 7.41%, CS(=O)(=O)N(CC(=O)NC1CC1)C1CCCCC1 7.67%, Cc1csc(-c2cnn(-c3ccccc3)c2NC(=O)c2cccc(C(F)(F)F)c2)n1 0.685%, O=[N+]([O-])c1cc(S(=O)(=O)N2CCOCC2)ccc1N1CCCC1 -2.39%, N#Cc1cc(S(=O)(=O)N2CCOCC2)ccc1N1CCOCC1 7.94%, Cc1ccc(C)n1-c1cc(S(=O)(=O)N2CCOCC2)ccc1N1CCCC1 1.24%, O=S(=O)(c1ccc(N2CCOCC2)c(Cl)c1)N1CCOCC1 7.49%, CCSC1=C(C#N)C(c2cccc(Br)c2)CC(=O)N1 (configuration not stated) 1.17%, CCOC(=O)c1[nH]c2ccc(OC)cc2c1N=CN(C)C 16.9%, CCn1nnnc1SCC(=O)Nc1cccc(NC(C)=O)c1 0.63%, Cc1ccc2nccc(C(=O)N3CCCC(Nc4ccc(F)cc4)C3)c2c1 (configuration not stated) 14%, Cc1ccc(-c2noc(C3CCCN(C(=O)c4ccccc4Br)C3)n2)o1 (configuration not stated) 15.6%, O=C(Nc1ccccc1)C1CC(=O)N(Cc2ccccc2)C1 (configuration not stated) 27.5%, CC(=O)Nc1ccc(NC(=O)C2CC(=O)N(Cc3ccccc3)C2)cc1 (configuration not stated) 27.7%, COc1ccc2nc(N3C(=O)CC(Cc4cc(C)cc(C)c4)C3=O)sc2c1 (configuration not stated) -1.29%, COc1ccc(OCc2cc(C(=O)NC3CCOCC3)no2)c2ccccc12 12%, COC(=O)C1=C(C)N(Cc2ccco2)C(=O)C1 23.9%, O=C1CC(=O)N(Cc2cccs2)C(=O)N1 22.2%, O=C1C2C(C(=O)N1Cc1ccco1)C1C=CC2C12CC2 (configuration not stated) -1.46%, O=C1c2ccccc2C(=O)N1Cc1ccco1 4.84%, COc1ccc(S(=O)(=O)N2CCCC(C(=O)N3CCOCC3)C2)cc1OC (configuration not stated) 7.49%, CN(C)c1ccc(C(=O)N2CCN(c3cc(C(F)(F)F)nc4ccccc34)CC2)cc1 16.5%, Cc1ccc(Cc2c(C)nc3nc(SCC(=O)NCCCN4CCCC4)nn3c2C)cc1 9.31%, O=C1C(=O)N(Cc2cccnc2)C(c2ccc(Br)cc2)/C1=C(\O)c1ccc2c(c1)OCCO2 (configuration not stated) 8.89%, O=C1/C(=C/c2cccs2)NC(=S)N1C1CC1 9.13%, CN(C)c1ncc(/C=C2/C(=O)NC(=S)N(C3CCCCC3)C2=O)cn1 10.9%, CN(C)c1ccc(/C=C/c2cc[n+](C)cc2)cc1 7.41%, CN(C)c1ccc(/C=C/c2ccncc2)cc1 25.2%, Cn1c(CCc2nc3ccccc3[nH]2)n[nH]c1=S 9.76%, CC(=O)NC1(c2ccccc2)CCN(C(=O)N2CCOCC2)CC1 4.59%, Cc1c(NS(=O)(=O)c2ccccc2F)c(=O)n(-c2ccccc2)n1C 3.58%, O=C(Nc1ccc2c(c1)CCC2)c1cccc(OC(F)F)c1 15.1%, CC(=O)Nc1ccc(NC(=O)CS(=O)(=O)c2cn(CC(=O)N3CCC(C)CC3)c3ccccc23)cc1 21.1%, NC(=S)N/N=C/c1coc2c(ccc3ccccc32)c1=O 10.7%, O=Cc1coc2ccc3ccccc3c2c1=O 12.7%, CC(C)Cn1c(=O)c2c(nc3n2CC(C)CN3Cc2ccccc2)n(C)c1=O (configuration not stated) 9.7%, Cc1cc(C)n(-c2nc3ccccc3c(=O)n2OCC(=O)Nc2c(C)cccc2C)n1 1.06%, O=C1c2cccnc2C(=O)N1Cc1ccc(S(=O)(=O)N2CCN(c3ccccc3)CC2)cc1 -3.05%, CCc1ccccc1NC(=O)C1CCCN(c2ncnc3onc(-c4ccc(F)cc4)c23)C1 (configuration not stated) 4.3%, COc1ccc(NC2CCCN(Cc3cccc4cnccc34)C2)cc1 (configuration not stated) 30.9%, COc1ccc(NC2CCCN(C(=O)CCc3ccncc3)C2)cc1OC (configuration not stated) 35.9%, COc1ccc(Br)cc1/C=C/C(=O)NC(=S)Nc1ccc(Cl)c(C(=O)O)c1 25.5%, COc1cc(/C=C2\SC(c3ccccc3)=NC2=O)cc(Cl)c1O 33.2%, CC(=O)Nc1ccc2oc(-c3cc(F)c(F)cc3Cl)nc2c1 0.785%, CCOC(=O)/C=C1\Nc2ccccc2OC1=O 28.2%, Cc1ccc2c(c1)NC(=O)C(CC(=O)O)O2 (configuration not stated) 3.98%, CCCN(CCC)S(=O)(=O)c1ccc(NC(=O)C2CCCO2)cc1 (configuration not stated) 3.88%, N/C(COc1ccc(C(=O)O)cc1)=N\O 0.11%, OCCNc1c2ccccc2nc2ccccc12 12.6%, COc1ccc(CCNc2c3ccccc3nc3ccccc23)cc1OC 11.5%, CCN(CC)CCN1C(=O)C(O)=C(C(=O)c2cc3ccccc3o2)C1c1cccnc1 (configuration not stated) 2.07%, CCN(CC)CCN1C(=O)C(O)=C(C(=O)c2sc(C)nc2C)C1c1cccnc1 (configuration not stated) 2.43%, O=C(O)CC(NS(=O)(=O)c1cccc2nsnc12)c1ccc(F)cc1 (configuration not stated) 0.56%, O=c1c2ccccc2c2ccccc2c(=O)n1-c1ccccc1 4.04%, O=c1[nH]n(-c2ccccc2)c(=O)c2ccccc12 3.85%, COc1cccc(C(=O)Nc2cc(OC)ccc2NC(=O)c2ccco2)c1 17.6%, NCCN=C1NS(=O)(=O)c2ccccc21 7.44%, Nc1ccc2c(c1)C(=O)C(=O)c1ccccc1-2 15.6%, COc1ccc(Nc2nc3ccccc3nc2NS(=O)(=O)c2ccc(NC(C)=O)cc2)cc1 12.8%, CC(=O)Nc1ccc(S(=O)(=O)Nc2nc3ccccc3nc2Nc2ccc(S(N)(=O)=O)cc2)cc1 6.12%, CC(=O)Nc1ccc(S(=O)(=O)Nc2nc3ccccc3nc2Nc2ccccc2)cc1 1.54%, CC(=O)Nc1ccc(Nc2nc3ccccc3nc2NS(=O)(=O)c2ccccc2)cc1 23.5%, Cn1c(=O)c(C(=O)c2ccc(S(C)(=O)=O)c(Cl)c2Cl)c(O)c2ccccc21 17%, Cn1cc(C(=O)NCCO)c(=O)c2ccccc21 -1.83%, O=C(CSc1nnc(-c2ccccc2)n1CC1CCCO1)N1CCCC1 (configuration not stated) 12.8%, Cc1nnc2ccc(-c3cccc(NS(=O)(=O)c4ccccc4Cl)c3)nn12 10.3%, CSc1ccccc1N=Cc1nc(-c2ccccc2)oc1O 8.02%, Cc1cccc(NCC(=O)c2c(N)n(C)c(=O)n(C)c2=O)c1C 4.72%, COC(=O)CN1C(c2cccc(Cl)c2)=Nc2ccc(Cl)cc2C1c1ccccc1 (configuration not stated) 7.04%, COc1cc(/C=N/n2c(-c3cc(C)[nH]n3)n[nH]c2=S)cc(OC)c1O 24.5%, COc1cc(/C=N/n2c(C3CCCCC3)n[nH]c2=S)ccc1O 21%, COc1cccc(/C=N/n2c(SC)nnc2-c2ccccc2)c1O 26.3%, COc1cc(/C=N/n2c(C3CCCCC3)n[nH]c2=S)cc(OC)c1O 10.8%, COc1cccc(/C=N/n2c(-c3cc(C)[nH]n3)n[nH]c2=S)c1OC 26.8%, COc1ccc(/C=N/n2c(-c3n[nH]c4c3CCC4)n[nH]c2=S)cc1OC 23.9%, COc1ccc(CCNC(=O)CN(C)S(=O)(=O)c2ccc(Br)s2)cc1OC -4.17%, Cc1c(Cc2ccccc2)c(=O)oc2c(C)c(OCc3nn[nH]n3)ccc12 11.2%
